According to the supplement of paper PMC10981050:
Values joined by “and” are separate entries in the source; they are usually repeats but may differ in a detail not shown here. Equal values may be shown once. Where a name gives a salt, the structure may show the parent alone.

Legend:
Experiment in all cases: cell viability relative to vehicle control; higher = less cytotoxic
Settings in all cases: 10 µM
[1] = system: K562
Summary of the method: (§1)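 Each screen used CRISPR-edited mutant and wild-type clones from four leukaemia lines. Compounds were acoustically dispensed at a single 10 µM dose, and CellTiter-Glo luminescence was read after 48 h with the supernatant first removed. Viability was analysed in Genedata Screener and given as percent of the on-plate vehicle control.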

[2] = system: MARIMO
Summary of the method: as §1

[3] = system: MOLM14
Summary of the method: as §1

[4] = system: OCI-AML2
Summary of the method: as §1

SMILES	cell viability ([1]; SRSF2 genotype: SRSF2 P95H/wt)	cell viability ([1]; SRSF2 genotype: SRSF2 wt/wt) [%]	cell viability ([2]; SRSF2 genotype: SRSF2 P95H/wt) [%]	cell viability ([2]; SRSF2 genotype: SRSF2 wt/wt) [%]	cell viability ([3]; SRSF2 genotype: SRSF2 P95H/wt) [%]	cell viability ([3]; SRSF2 genotype: SRSF2 wt/wt) [%]	cell viability ([4]; SRSF2 genotype: P95H/wt) [%]	cell viability ([4]; SRSF2 genotype: wt/wt) [%]
O=C(O)c1cc(=O)cc(C(=O)O)o1 [Chelidonic acid]	105%	113	110	106	101	107	110	105
NC[C@H](O)c1ccc(O)c(O)c1 [Noradrenaline bitartrate monohydrate (Levoph]	86.5% and 94.4%	98.2	92.6	94.3	85.7	93.7	96.7	103
O=S(=O)(c1ccccc1)N(CC(F)(F)F)c1ccc(C(O)(C(F)(F)F)C(F)(F)F)cc1	74.6% and 72.6%	72.3	67.8	70.4	62.3	65.2	67.5	70.7
Cc1cc(F)c(Nc2ncnc3cc(OCc4ccccc4)ccc23)cc1O	82.7% and 95.5%	94.6	73.6	97.9	93.3	102	71.2	81
COc1cccc2c1C(=O)c1c(O)c3c(c(O)c1C2=O)C[C@@](O)(C(=O)CO)C[C@@H]3O[C@H]1C[C@H](N)[C@H](O[C@@H]2CCCCO2)[C@H](C)O1 [Pirarubicin]	9.97% and 17.9%	15.8	5.07	2.51	0.15	0.13	0.2	0.51
CC(C)S(=O)(=O)c1ccc2nccc(Nc3ccc4scnc4c3)c2c1	60.2% and 78.2%	63.7	101	108	75.2	78.2	83.2	88.5
CCOc1cc2ncc(C#N)c(Nc3ccc(OCc4ccccn4)c(Cl)c3)c2cc1NC(=O)/C=C/CN(C)C [Neratinib (HKI-272)]	68.5% and 66.3%	62.6	42.1	41.8	54.1	53.4	13.3	36.9
COc1nc(N)nc2c1ncn2[C@@H]1O[C@H](CO)[C@@H](O)[C@@H]1O [Nelarabine (Arranon)]	98.2% and 96.9%	99.6	95.5	91.2	90.7	93.5	94.7	94.5
COc1cc(C(C)=O)ccc1O [Apocynin (Acetovanillone)]	103% and 104%	105	91.6	110	104	103	93	93.7
COc1ccc(C2CC(=O)c3c(O)cc(OC4OC(COC5OC(C)C(O)C(O)C5O)C(O)C(O)C4O)cc3O2)cc1 (stereo not drawn) [Didymin]	107% and 103%	112	108	105	106	111	104	103
O=C(O)c1ccc(CN2CCC(CN[C@@H]3C[C@H]3c3ccccc3)CC2)cc1	98.9% and 101%	95.4	92.3	91	98.7	87.2	78.3	91.6
OC[C@H]1O[C@@H](c2ccc(F)c(Cc3cc4ccccc4s3)c2)[C@H](O)[C@@H](O)[C@@H]1O [Ipragliflozin (ASP1941)]	96.6% and 98.5%	102	95.6	95.8	101	99.4	99.1	95.1
CCCCc1nc(Cl)c(CO)n1Cc1ccc(-c2ccccc2-c2nnn[nH]2)cc1 [Losartan potassium]	106% and 103%	104	103	114	104	104	102	106
CC(=O)CCc1ccccc1 [Benzylacetone]	100% and 103%	104	101	92.5	106	98.6	106	94.8
CC(C)c1cc(C(=O)N2Cc3ccc(CN4CCN(C)CC4)cc3C2)c(O)cc1O	21.1% and 29.8%	24	28	26.9	3.31	4.31	18.1	22.8
CN(CCOc1ccc(CC2SC(=O)NC2=O)cc1)c1ccccn1 (stereo not drawn) [Rosiglitazone HCl]	100% and 101%	97.4	102	115	103	109	102	105
CC(C)=CC(O)C/C(C)=C/COc1c2ccoc2cc2oc(=O)ccc12 (stereo not drawn) [Notopterol]	72.4% and 82.5%	76.1	64.7	57.1	71.2	56.4	51.5	43
CC(=O)O[C@H]1C(=O)[C@@]2(C)[C@H]([C@H](OC(=O)c3ccccc3)[C@]3(O)C[C@H](OC(=O)[C@H](O)[C@@H](NC(=O)c4ccccc4)c4ccccc4)C(C)=C1C3(C)C)[C@]1(OC(C)=O)CO[C@@H]1C[C@@H]2O [7-Epitaxol]	19.6% and 30.7%	26.1	7.11	4.44	8	2.61	6.19	12.1
CC12CCC(CC1=O)C2(C)C (stereo not drawn) [Camphor]	102%	103	104	108	105	104	102	99.1
Oc1ccc2c(c1)OCO2 [Sesamol]	96.7% and 82%	83.8	76.8	88.2	86.5	88	92	92.1
Clc1cccc(-c2nnnn2Cc2cccnc2)c1Cl	103% and 112%	106	102	101	101	108	108	116
